In the library only some 28% were active in any assay of this set; here they are far more common.
CYP2C9 activ – human CYP2C9 activators, primary screen, biochemical, luminescence; activation factor at 5 µM; 96,000 tested, 1.4% active; Cytochrome P450 2C9 (Homo sapiens), P11712; recombinant CYP2C9, luciferin-H conversion; stronger effect = higher value; factor 1 = untreated enzyme, 0 = blocked;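 active = activation factor of 2 or more for CYP2C9 at a 5 µM dose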;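 also: 0 = sulfaphenazole-blocked wells and 1 = vehicle-only wells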
CYP2C9 inh – blockers of cytochrome P450 2C9 activity – biochemical, luminescence, ADME assay, primary screen; P11712; CYP2C9 Supersomes, luciferin-H conversion; inhibition, % at 5 µM; 96,000 tested, 20% active;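 active = blocking of liver enzyme CYP2C9 beyond about 50% at 5 µM, limit read from the data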
CYP2C19 activ – human CYP2C19 activators, primary screen, biochemical, luminescence; recombinant CYP2C19, luciferin-H EGE luminescence; stronger effect = higher value; 0 = fully inhibited enzyme, 1 = untreated enzyme; Cytochrome P450 2C19 (Homo sapiens), P33261; AID 1025, 2008; 96,000 tested, under 10 active; activation factor at 5 µM;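 active = activation factor of at least 2 at 5 µM in the primary screen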;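 also: 0 = wells with 2.5 mM tranylcypromine and 1 = vehicle-only wells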
Target sequence (P33261 whole entry, looked up): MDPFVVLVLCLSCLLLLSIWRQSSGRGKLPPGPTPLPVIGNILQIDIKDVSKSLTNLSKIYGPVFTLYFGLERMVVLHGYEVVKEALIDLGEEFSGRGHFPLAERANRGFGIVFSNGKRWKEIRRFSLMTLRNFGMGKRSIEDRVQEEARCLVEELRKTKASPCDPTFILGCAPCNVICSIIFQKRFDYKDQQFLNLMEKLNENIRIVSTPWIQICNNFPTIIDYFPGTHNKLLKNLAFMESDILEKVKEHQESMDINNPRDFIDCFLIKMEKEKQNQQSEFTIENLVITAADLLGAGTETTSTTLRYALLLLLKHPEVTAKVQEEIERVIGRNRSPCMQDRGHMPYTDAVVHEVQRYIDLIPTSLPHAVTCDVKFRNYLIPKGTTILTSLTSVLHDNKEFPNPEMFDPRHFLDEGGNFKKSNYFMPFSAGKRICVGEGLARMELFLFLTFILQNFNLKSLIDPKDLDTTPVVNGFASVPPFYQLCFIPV
CD11b adhes inh – inhibitors of CD11b/CD18 adhesion to fibrinogen, primary screen, K562 cells, luminescence; ATPlite luminescence; Mn2+ added to activate the integrin; Integrin beta-2 (Homo sapiens) + Integrin alpha-M (Homo sapiens), P05107+P11215; AID 1497, 2009; 93,000 tested, 0.54% active; inhibition, % at 10 µM;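 active = primary inhibition of 50% or more at 10 µM, then 40% or more on retest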
CYP2C19 inh – blockers of cytochrome P450 2C19 activity – biochemical, luminescence, ADME assay, primary screen; P33261; CYP2C19 Supersomes, luciferin-H EGE luminescence, 30 min; inhibition, % at 5 µM; 96,000 tested, 21% active;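 active = CYP2C19 inhibition above a set limit at 5 µM in the primary screen, cut at about 50% in these data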;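 also: plate controls were negative control wells for no effect and 2.5 mM tranylcypromine positive control for full effect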
CD11b adhes enh – enhancers of CD11b/CD18 adhesion to fibrinogen, primary screen, K562 cells, luminescence; ATPlite luminescence; Integrin beta-2 (Homo sapiens) + Integrin alpha-M (Homo sapiens), P05107+P11215; AID 1499, 2009; 93,000 tested, 0.07% active; activation, % at 10 µM;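 active = 10 µM primary screen giving 50% or more activity, confirmed by 40% or more on retest at that dose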
* marks the source's active call; other numbers are inactive results; · = no result shown.

SMILES | CYP2C9 activ | CYP2C9 inh | CYP2C19 activ | CD11b adhes inh | CYP2C19 inh | CD11b adhes enh
COc1cc(CN2CCC(C(=O)N3CCN(c4ccccc4F)CC3)CC2)cc(OC)c1O | 0.3 | 69.8* | 0.9 | 0.9 | 5.1 | -2.9
Cc1[nH]c2ccccc2c1C(=O)CN1CCCCC1CCO (stereo unspecified) | 0.7 | 31.6 | 0.8 | -10.6 | 17.5 | -2.2
COc1ccc(NC(=O)CN(C)S(=O)(=O)c2cccs2)cc1 | 0.5 | 48.8 | 0.6 | 4.8 | 44.3 | -5.9
CCSC1=C(C#N)C(c2cccc(Br)c2)CC(=O)N1 (stereo unspecified) | 0.7 | 28.9 | 0.6 | 12.9 | 44.3 | 2.3
O=c1[nH]c(=O)n(Cc2ccco2)c2c1C(C(F)(F)F)(C(F)(F)F)N=C(Cc1ccccc1)N2 | 0.2 | 76.5* | 0.7 | · | 33.2 | ·
CCn1c(CSCc2ccc(F)cc2)nnc1SCC(=O)NCc1ccccc1 | 0.6 | 42.4 | 0.6 | 10.2 | 40.7 | -2.7
O=C(OC(C(=O)NCc1cccs1)c1ccccc1Cl)c1ccco1 (stereo unspecified) | 0.1 | 91.1* | 0.1 | 3.5 | 88.5* | -2.8
COc1ccc(OC)c(-n2c(=O)c3ccccc3c3ccccc3c2=O)c1 | · | · | · | 1.0 | · | 10.9
CN1C(=O)C2(C(C#N)=C(N)Oc3n[nH]c(-c4ccc(Cl)cc4)c32)c2ccccc21 (stereo unspecified) | 0.7 | 29.8 | 0.7 | 0.1 | 28.8 | -0.1
CN(C)S(=O)(=O)c1ccc(C(=O)NCCSc2ccccc2)cc1 | 0.9 | 10.4 | 0.9 | 11.6 | 8.4 | 1.2
CCCN1CCC(NC(=O)Nc2ccc(OC)c(OC)c2)CC1 | 1 | 1.4 | 1 | -8.7 | 3.9 | -3.1
Cc1cc(=O)oc2cc(OC(C)C(=O)Nc3nccs3)ccc12 (stereo unspecified) | 0.2 | 79.8* | 0.2 | -6.8 | 81.0* | 1.3
COC(=O)c1c(C(=O)OC)c(-c2cccc(C)c2)n2c1CS(=O)(=O)C2 | 1 | 3.2 | 1 | -16.3 | 1.2 | 1.6
O=C(CSc1ncnc2ccccc12)Nc1ccc(N2CCOCC2)cc1 | 1 | -0.2 | 1.2 | -31.5 | -15.9 | 0.1
COc1cc(N=c2ssnc2Cl)cc(OC)c1 | 0 | 99.7* | 0.5 | 35.1 | 47.9 | -5.4
Nc1nc(-c2ccc(Cl)cc2Cl)cn1N | 0.9 | 9.2 | 0.8 | -4.0 | 20.3 | -2.0
Cc1cc(C)c2oc(-c3cccc(NC(=O)c4ccc(F)cc4)c3)nc2c1 | 1.1 | -10.3 | 1.1 | -2.1 | -11.9 | -3.6
CCOC(=O)c1ccccc1NC(=O)CSc1nnc(Cc2cccn2C)n1-c1ccc(C)cc1 | 0.1 | 88.9* | 0.4 | 17.6 | 56.2* | 0.4
COc1ccc(-c2noc(CN(C(=O)c3c(-c4ccccc4Cl)noc3C)C(C)C)n2)cc1 | 0.4 | 57.0* | 0.4 | -7.6 | 61.8* | -3.7
Cc1nn(Cc2ccc(Cl)cc2)c(C)c1NC(=O)c1cc(-c2ccc3c(c2)OCO3)on1 | 0.5 | 53.7* | 0.7 | -14.7 | 34.0 | 61.9
Cc1ccc(CNS(=O)(=O)c2cn(C)cn2)cc1 | 1.2 | -16.1 | 0.9 | 0.1 | 7.0 | -5.5
Cc1ccc(S(=O)(=O)CCC(=O)OCC(=O)N2CC(=O)Nc3ccccc32)cc1 | 0.9 | 10.1 | 0.8 | 11.0 | 22.4 | 2.7
O=C(CC(NC(=O)c1ccccc1)c1ccccc1)Nc1cccc2ccccc12 (stereo unspecified) | · | · | · | -8.0 | · | 37.7
COc1ccc(C(c2nnnn2C2CCCC2)N2CCc3ccccc3C2)cc1OC (stereo unspecified) | 0.7 | 29.4 | 0.5 | 2.3 | 47.1 | -4.2
Cc1cc2cc3c(cc2nc1SCC(=O)N1CCN(C(=O)c2ccco2)CC1)OCO3 | 0.2 | 80.1* | 0.5 | -20.2 | 48.1 | 0.4
SMILES | CYP2C9 activ | CYP2C9 inh | CYP2C19 activ | CD11b adhes inh | CYP2C19 inh | CD11b adhes enh
Cc1ccc(C(NC(N)=O)c2ccccc2)cc1 (stereo unspecified) | 0.4 | 62.7* | 0 | 1.1 | 97.0* | 8.7
CC(C)(c1ccccc1)c1ccc(OCCCNCCO)cc1 | 1.1 | -14.0 | 0.8 | 3.7 | 20.2 | -2.2
CC(C)[C@H](N)c1nnc(SCc2ccc(Cl)cc2)o1 | 0.8 | 15.4 | 0 | -19.2 | 96.0* | 0.4
CC(=O)c1ccc(OC(C)C)c(CN2CCCCC2)c1 | 1.1 | -8.6 | 1.1 | -10.0 | -11.4 | -3.9
Cc1ccc(NC(=O)C2CCCN2S(=O)(=O)c2cccc3cccnc23)cc1F (stereo unspecified) | 0.1 | 93.9* | 0.8 | 19.2 | 22.8 | 4.2
COc1cc(CC(=O)OCC(=O)Nc2ncc(Cl)cc2Cl)cc(OC)c1OC | 0.5 | 45.3 | 0.3 | -16.1 | 67.0* | -0.9
COc1ccc2nc(NCCO)[nH]c2c1 | 1.1 | -8.1 | 1.1 | -8.5 | -14.5 | 0.0
COc1ccc(S(=O)(=O)N2CCN(CC(=O)Nc3cccc(F)c3)CC2)cc1 | 1.4 | -37.3 | 0.5 | · | 53.5* | ·
COc1ccc(NS(=O)(=O)c2cccc3nsnc23)cc1OC | 0.8 | 16.9 | 0.2 | 2.5 | 82.2* | -6.0
CCOC(=O)c1ccccc1NC(=O)c1cc2sccc2n1C | 0.4 | 61.7* | 0.2 | -12.0 | 79.3* | 1.6
COc1ccc(N=C2C(=Nc3ccc(OC)cc3)N(c3ccc(OC)cc3)C(=S)N2C)cc1 | 0.5 | 52.6* | 0.3 | 0.2 | 68.1* | -2.2
COc1cccc(/C=N/n2c(C)nc3ccccc32)c1OC | 0.3 | 68.5* | 0.6 | · | 39.4 | ·
O=C(CCCn1c(=S)[nH]c2cc3c(cc2c1=O)OCO3)N1CCc2ccccc2C1 | 0.4 | 57.3* | 0.6 | · | 38.1 | ·
COc1ccc(C(=O)c2nc3c(n2O)CCCCC3)cc1 | 0.9 | 14.3 | 1.1 | -3.2 | -14.2 | -1.8
COc1ccc2[nH]c(C)c(CCN3C(=O)C4C5C=CC(C5)C4C3=O)c2c1 (stereo unspecified) | 0.6 | 37.2 | 0.1 | -4.6 | 93.7* | -0.8
COc1ccc(OC)c(NC(=O)Nc2ccc(Cl)cc2)c1 | 0.9 | 12.2 | 0.7 | -1.0 | 29.1 | 2.1
CS(=O)(=O)c1ccc2nc(NC(NC(=O)c3ccco3)(C(F)(F)F)C(F)(F)F)sc2c1 | 0 | 99.0* | 0.5 | 29.3 | 50.0* | -2.3
O=c1[nH]c2cnccc2n1-c1ccccc1 | 1.1 | -8.0 | 1.2 | -5.7 | -19.1 | 0.6
Cn1cc(SCC(=O)N2CCN(c3ccccc3)CC2)c2ccccc21 | 1 | 3.9 | 0 | 11.0 | 98.8* | 1.2
